# Data taken from PubChem BioAssay AID720519 (National Center for Advancing Translational Sciences (NCATS), 2013).
# Results filed as inconclusive are left out. Unmarked numbers belong to inactive results. Calls of active or inactive are those of the source. The call rests on the fitted dose curve; in most records, active means well fitted activation curve with a large enough effect; inconclusive means small, poorly fitted or top-dose-only effect; inactive means flat fitted curve, though single readings scatter.
# Test: qHTS for Inhibitors of Cell Surface uPA Generation: Confirmatory Assay for Cherry-picked Compounds; on inhibition: 0% is about no effect
# Conditions: cell surface uPA activity generation, qHTS confirmation; series mostly up to 115 µM; inhibition: at the top concentration
# Summary of the method: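 RAW 264.7 cells at 4000/well, incubated overnight, then treated with compounds. After 24 h at 37 C, viability was read by ATPlite luminescence. An increase in signal indicates blocked uPA-dependent LF entry.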
# Potency means the concentration at half of the fitted maximal effect.
SMILES,inhibition [%],Potency
CCC(C)C(NC(=O)c1ccccc1)C(=O)Nc1ccc(S(=O)(=O)Nc2cc(C)nc(C)n2)cc1 (centres undefined),-2.37,
COc1cc(NC(=O)COC(=O)c2cc(S(=O)(=O)N3CCCCC3)ccc2Cl)c(C)cc1[N+](=O)[O-],0.838,
COC(=O)CNC(=O)COC(=O)/C=C/c1ccccc1[N+](=O)[O-],-2.86,
CC(C)c1ccc(NC(=O)COc2ccc(S(=O)(=O)N3CCOCC3)cc2)cc1,-0.157,
CCC1(C)NC(=O)N(CC(=O)Nc2sc3c(c2C(N)=O)CCC3)C1=O (centres undefined),7.12,
CC1Cc2nc(SCC(=O)N3CCCC3)n(C)c(=O)c2S1 (centres undefined),-3.28,
Cc1ccc2oc(=O)c3cnn(CC(=O)Nc4ccccc4N4CCN(C)CC4)c3c2c1,,9.27 µM (active)
CCS(=O)(=O)N1CCC(C(=O)NCc2ccc(OC)cc2OC)CC1,0.281,
NC(=O)c1ccccc1NC(=O)CC12CC3CC(CC(C3)C1)C2,-2.57,
O=C(/C=C/c1cccc(F)c1)Nc1cc(S(=O)(=O)N2CCOCC2)ccc1Cl,-2.51,
COC(=O)CCSCC(=O)N1N=C(c2ccc(OC)cc2)CC1c1cccc(OC)c1OC (centres undefined),-3.06,
CC(C)NC(=O)NC(=O)CN1C(=O)NC(Cc2c[nH]c3ccccc23)C1=O (centres undefined),-2.11,
Cc1cc(C)nc(NC(=O)CSc2nccc(C)n2)n1,-3.03,
Cc1cc(C)cc(NC(=O)COC(=O)CCn2c(C)csc2=O)c1,-1.09,
OC(COc1ccc(Br)cc1)CN1CCN(c2ccccc2)CC1 (centres undefined),-0.285,
N#C/C(N=Nc1ccccc1O)=N\Nc1ccccc1O,7.46,
O=C(CSc1nnnn1-c1cccc(F)c1)Nc1nc2ccccc2s1,0.878,
CCc1nccn1CCC(=O)N1CCc2c([nH]c3ccccc23)C1CC(C)C (centres undefined),-0.754,
CC1CC(C)CN(CCCNC(=O)CN2C(=O)CSc3ccc(S(=O)(=O)N4CCOCC4)cc32)C1 (centres undefined),0.198,
COc1cc2oc(=O)ccc2cc1[C@H](O)[C@@H](O)C(C)(C)O,-1.24,

SMILES,inhibition [%],Potency
Cc1cc2c(cc1S(=O)(=O)Nc1ccc(F)cc1)n(C)c(=O)c(=O)n2C,-1.34,
CCOc1ccc(NC(=S)N2CCC(c3ccc(C)cc3)C2)cc1 (centres undefined),-2.73,
CSc1ccccc1OCc1cc(C(=O)NCCCn2nc(C)cc2C)no1,-3.03,
Cc1ccc(-n2nc3c(c2NC(=O)c2ccc4c(c2)OCO4)CS(=O)C3)c(C)c1 (centres undefined),1.56,
C[C@@H](CSc1ccccc1)CN1CC[C@H](O)CCC1=O,-0.766,
CCOC(=O)c1ccccc1N=Cc1c(O)c2ccccc2oc1=O,-2.11,
O=C(NCCN1CCOCC1)c1ccc2c(c1)N(Cc1ccc(Cl)cc1)CCS2,1.95,
O=C1C=C(NNC(=O)c2ccncc2)CC(c2ccccc2)C1 (centres undefined),-1.37,
CC(=O)NC(=S)Nc1ccc([N+](=O)[O-])cc1C,4.72,
Cc1cccc(C(=O)Nc2cc(=O)n(C)c(=O)n2C)c1,-2.43,
O=C(CSc1ccc(Cl)cc1)N1CCCC1,-2.87,
O=C(Nc1ccc2c(c1)CCC2)Nc1ccc2c(c1)OCO2,0.735,
Fc1ccc(N2CCN(c3nc(CN4CCOCC4)nc4scc(-c5ccccc5)c34)CC2)cc1,-2.29,
CC1(C)S[C@@H]2[C@H](NC(=O)C(C(=O)O)c3ccccc3)C(=O)N2[C@H]1C(=O)O (some centres undefined),-0.669,
COc1ccc(CNC(=O)C2CCC(CNS(=O)(=O)c3ccc(C)cc3)CC2)cc1 (centres undefined),-1.64,
COc1ccc(C(=O)CC2(C(=O)O)CCCCC2)cc1,-1.31,
O=C(Nc1cccc(NC(=O)c2ccc(F)cc2)c1)c1ccc(F)cc1,0.535,
COc1ccc(C(=O)NC(=S)Nc2ccc(NC(=O)c3ccco3)cc2)cc1[N+](=O)[O-],0.844,
COCCOC(=O)C1=C(C)NC(=O)NC1c1cccc2ccccc12 (centres undefined),1.45,
